PNC assembly inh: inhibitors of perinucleolar compartment assembly; PC3M PTB-GFP, PNC prevalence imaging, 16 h; stronger effect = lower value; activity change (PNC), negative = inhibition, % at 10 µM; 140,000 compounds, 3.1% hits; AID 2417;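 active = readout at or below -70, meaning at least 70% loss of cells showing the perinucleolar compartment, a nuclear body marking cancer cells; inconclusive = readout between -30 and a set limit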
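Read-out is percentage of cells bearing a perinucleolar compartment, from automated 20x imaging of fixed, Hoechst-stained PC3M PTB-GFP cells. Cells were seeded 4 h, then exposed 16 h to compound (23 nl of library stock) in duplicate plates.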
ALDH1A1 block: ALDH1A1 (human) enzyme inhibition | 220,000 compounds, 7.3% hits | P00352 | Purified ALDH1A1, NADH fluorescence, propionaldehyde substrate | Potency, µM (titrated, usually from 75.3 µM), hits mostly inhibitors
HPGD inh: inhibitors of human 15-hydroxyprostaglandin dehydrogenase (HPGD) | P15428 | purified HPGD, NADH fluorescence kinetic, PGE2 substrate | Potency, µM, actives largely listed as inhibitors | 150,000 compounds, 4.3% hits
Target sequence (P15428 whole entry, looked up): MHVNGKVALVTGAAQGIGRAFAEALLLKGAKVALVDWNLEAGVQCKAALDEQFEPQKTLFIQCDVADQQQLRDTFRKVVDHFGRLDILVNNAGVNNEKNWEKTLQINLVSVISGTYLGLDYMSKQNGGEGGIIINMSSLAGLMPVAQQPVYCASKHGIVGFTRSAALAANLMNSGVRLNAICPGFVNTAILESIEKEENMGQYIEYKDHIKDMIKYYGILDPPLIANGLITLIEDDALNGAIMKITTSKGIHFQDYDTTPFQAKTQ
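NADH formation kinetics: reaction with 30 uM PGE2 and 1 mM NAD+ (final), 20 nM enzyme, Tris-HCl pH 8 with Tween 20, after 15 min compound preincubation at room temperature. Fluorescence change, last versus first of five reads.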
JMJD2E inh: inhibitors of human JMJD2E histone demethylase; JMJD2E catalytic domain, FDH-coupled NADH fluorescence (FDH is formaldehyde dehydrogenase); Potency, µM (doses to about 57.1 µM), hits mostly inhibitors; 230,000 compounds, 1.6% hits; also: nearly all actives have a fitted effect of over 50% in size
Target sequence (B2RXH2 1-337 limits assumed): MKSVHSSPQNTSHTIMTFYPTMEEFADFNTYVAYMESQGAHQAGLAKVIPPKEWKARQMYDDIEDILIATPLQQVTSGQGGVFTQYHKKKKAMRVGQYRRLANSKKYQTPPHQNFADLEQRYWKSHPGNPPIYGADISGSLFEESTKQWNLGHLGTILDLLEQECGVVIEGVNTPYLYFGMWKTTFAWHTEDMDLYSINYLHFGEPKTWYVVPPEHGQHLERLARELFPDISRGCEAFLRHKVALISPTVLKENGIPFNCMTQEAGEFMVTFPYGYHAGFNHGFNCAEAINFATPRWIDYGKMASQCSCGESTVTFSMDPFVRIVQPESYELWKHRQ
Hits are given with their value; n = inactive; u = inconclusive; x = no result shown; [ ] = another dose, or the depositor's remark. Shown are actives, neighbours in structure and some others; about 11% of the full set was active somewhere. Unless noted, calls follow the shape of the dose curve; as a rule, active = well fitted inhibition curve with a large enough effect (not every such curve was filed as active); inconclusive = small, poorly fitted or top-dose-only effect, or another doubt; inactive = no such curve, though single readings can be large or run the other way.

SMILES | PNC assembly inh | ALDH1A1 block | HPGD inh | JMJD2E inh
Cc1cc(NC(=O)CS(=O)(=O)Cc2ccccc2)no1 | x | n | x | n
COc1ccc(S(=O)(=O)N2C(=O)/C(=C3\SC(N)=NC3=O)c3ccccc32)cc1 | x | x | x | n
CCN(CC)CCCN1C(=O)C(=O)/C(=C(/O)c2ccc3c(c2)OCCO3)C1c1ccc(C)o1 (centres undefined) | n | 25.1µM | n | n
S=c1[nH]nc(-c2ccc3ccccc3n2)n1-c1cc(Cl)cc(Cl)c1 | n | u | u | n
Cc1nnc(SCc2cc(=O)[nH]c(=S)[nH]2)s1 | x | 12.6µM | x | n
COc1ccc(C(C)=O)cc1COC(=O)c1c(C)noc1C | n | 22µM | n | n
Cc1ccc(C(=O)/C=C/C(=O)c2ccc(C)cc2)cc1 | x | 0.891µM | x | n
O=C1N/C(=C/c2ccc(N3CCCC3)cc2)C(=O)N1c1ccccc1 | n | n | n | n
CCOC(=O)Cn1c(=O)n(C2CCCC2)c(=O)c2ccccc21 | n | u | n | u
Cc1ccc(NC(=O)CN(C)C(=O)Cn2cc(C(F)(F)F)ccc2=O)cc1 | -80 | n | x | n
CC(C)C[C@@H]1NC(=O)[C@H](C(C)C)NC(=O)c2cc([N+](=O)[O-])cc(I)c2NCC[C@@H](C(N)=O)NC1=O | n | 28µM | n | n
COc1cccc(/C=N\NC(=O)C2C(=O)NCC2c2ccccc2)c1O (centres undefined) | n | n | n | 28µM
COc1ccc(CCN2C(=O)C3C4C=CC(C5CC45)C3C2=O)cc1OC (centres undefined) | x | 4µM | x | n
Cc1sc(NC(=O)c2ccco2)c(C(c2cccnc2)N2CCN(C)CC2)c1C (centres undefined) | n | n | n | n
COc1ccc(C(=O)NC(=S)NCCc2ccccc2)cc1 | x | 14µM | x | n
Cc1occc(=O)c1O | n | n | n | 16µM
COc1ccc(CCNC(=O)c2sc(=S)n(C)c2N)cc1 | n | n | n | u
Clc1ccc(CSc2nnc(-c3cccnc3)n2Cc2ccco2)c(Cl)c1 | n | 4.5µM | 14µM | u
CCN(CC(=O)Nc1ccc2c(c1)OCCO2)C(=O)/C=C/c1ccc(F)cc1 | x | n | x | n
CCCC(=O)N1CCN(c2ccc(NC(=O)c3ccc(OCC)c([N+](=O)[O-])c3)cc2)CC1 | n | n | n | n
CC(C)CCNC(=O)CCS(=O)(=O)c1cccc2nonc12 | n | 10µM | n | n
O=C(O)c1cccc(N2C(=O)C3C4C=CC(C4=C(c4ccccc4)c4ccccc4)C3C2=O)c1 (centres undefined) | x | n | x | n
CC(C)OC(=O)CSc1nnc(-c2cnccn2)n1-c1ccccc1 | n | n | n | n
CC(=O)N1[C@H](C)C=C[C@]1(Cc1ccccc1)C(=O)NCc1ccc(C)o1 | x | u | 14.1µM | n
CC1(C(=O)Nc2nccs2)Cc2ccccc2C(=O)O1 (centres undefined) | n | n | n | n
SMILES | PNC assembly inh | ALDH1A1 block | HPGD inh | JMJD2E inh
CC1CCN(C2CC(=O)N(c3ccc(Br)cc3Br)C2=O)CC1 (centres undefined) | x | x | x | n
CCN(CC)C(=O)c1sc2[nH]c(=S)n(-c3ccccc3)c(=O)c2c1C | n | u | 28µM | n
Cc1nc2ccccc2n1CSc1ccccc1 | u | u | n | n
COc1ccc(NC(=O)Cn2cnc3c(oc4nc5c(cc43)COC(C)(C)C5)c2=O)cc1 | x | u | x | n
COc1cc(-c2nnc(-c3cc(OC)c(OC)c(OC)c3)o2)cc(OC)c1OC | -100.0 | u | u | u
Cc1noc(C)c1CSc1nc2[nH]ncc2c(=O)n1-c1ccccc1 | -100 | 1.3µM | n | n
c1ccc(Cc2nnc3sc(-c4ccccn4)nn23)cc1 | u | 14µM | u | n
O=C(NCCCN1CCOCC1)c1cc2ccccc2o1 | n | n | n | n
CC(OC(=O)/C=C/c1ccco1)C(=O)Nc1cccc([N+](=O)[O-])c1 (centres undefined) | -84 | u | u | n
N/C(=N\OC(=O)c1ccc(Cl)cc1Cl)c1ccccc1 | n | n | 14µM | n
CCN=c1scc(-c2ccco2)n1/N=C/c1ccc(OC)c(O)c1 | n | u | n | n
S=C1NCN(Cc2ccco2)CN1Cc1ccco1 | x | u | x | n
CC(=O)OCC1OC(n2c(Br)nc3c(=O)[nH]c(N)nc32)C(OC(C)=O)C1OC(C)=O (centres undefined) | x | n | n | n
CCOC(=O)N1CCN(C(=O)c2cnn3c(C)c(Cc4ccc(C)cc4)c(C)nc23)CC1 | n | 25µM | x | n
O=C(O)C(O)C(O)C(O)C(O)C(=O)O (centres undefined) | x | n | n | n
O=C(NCCN1CCCCC1)c1ccc2c(c1)OCCO2 | n | n | 8.9µM | n
CC1CCN(c2cc(N(C)CCO)c([N+](=O)[O-])c3nonc23)CC1 | x | u | x | n
CCCCC(CC)COCC1CO1 (centres undefined) | x | 13µM | n | x
CCOC(=O)C1=C(C)c2ccccc2OC1(C(=O)OCC)C(C)C (centres undefined) | x | n | n | x
CCCCC/C=C\C/C=C\C/C=C\CCCCCCC(=O)O[C@H](COCCCCCCCCCCCCCCCC)COP(=O)([O-])OCC[N+](C)(C)C | x | n | n | n
Cc1cc(NC(=O)c2ccccc2F)nc2c1c(=O)oc1ccccc12 | x | n | x | n
CCN1C(=O)/C(=C2/Sc3ccccc3N2CC)S/C1=N\c1ncn[nH]1 | x | u | x | n
CCOC(=O)C1CCN(C(=O)COC(=O)CNC(=O)c2ccc(OC)cc2)CC1 | x | n | x | n
CCCc1nnc(-c2cc(OC)c(OC)c(OC)c2)o1 | -90.9 | u | n | u
COCCn1nnnc1C(c1cc2ccc(C)cc2[nH]c1=O)N(Cc1ccco1)Cc1cccs1 (centres undefined) | n | 18µM | n | n
SMILES | PNC assembly inh | ALDH1A1 block | HPGD inh | JMJD2E inh
CSCCC(NS(=O)(=O)c1ccc(Cl)cc1)C(=O)OCc1c(Cl)cccc1Cl (centres undefined) | u | u | n | n
COC(=O)CC1C(=O)NCCN1C(=O)CSc1nnc(Nc2ccc(OC)cc2)s1 (centres undefined) | n | 25µM | u | n
S=c1[nH]nc(-c2cccc(Cl)c2)n1CCN1CCCCC1 | n | n | n | n
C#CCNC(=O)C1CCN(c2cc(C)nc(-c3ccccc3)n2)CC1 | x | n | x | n
Cn1cnnc1SCCC(=O)Nc1ccccc1 | n | n | x | n
CC(C)OC(=O)/C(=C\c1cccc2ccccc12)NC(=O)c1ccccc1 | n | n | n | n
COc1ccccc1OCC(=O)NCc1ccco1 | n | n | u | n
Cc1ccc(C)c(NC(=S)NCC(c2ccccc2)N(C)C)c1 (centres undefined) | x | n | x | n
Fc1ccc(-c2n[nH]c(=S)c3ccccc23)cc1 | x | 4µM | x | n
Cc1noc(C)c1COC(=O)c1cccc(S(=O)(=O)N2CCCCCC2)c1 | u | u | n | n
CC(CNS(=O)(=O)c1ccccc1)(c1ccccc1)N1CCOCC1 (centres undefined) | n | n | x | n
COC(=O)N[C@@H](c1cccc(C)c1)[C@@H](C)[N+](=O)[O-] | x | n | n | n
CCOc1ccc(CC2NCCc3cc(OCC)c(OCC)cc32)cc1OCC (centres undefined) | x | n | x | 35µM

Compound activity as filed in PubChem.
